# High-throughput results as filed in PubChem BioAssay.
# Hits are enriched below; roughly 0.92% of the tested compounds scored in any of these assays.
# NS1 inh – influenza NS1 inhibition | AID 2326 | 270,000 tested, 0.4% active | Potency, µM (top dose mostly 46.1 µM), for the others: at the highest dose activity, positive = more growth; calls by dose curve; note: potency is the fitted concentration of half-maximal effect; actives are rising curves; nearly all actives have a fitted effect of over 50% in size
#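 Recovery from NS1-induced slow growth read by OD600 in budding yeast switched to galactose assay medium (pH 6.0, -URA) at 1:100 dilution. Compound 23 nl per well; the matching strain lacking NS1 serves as control.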
# TbPYK inhibitor – blocks Trypanosoma brucei pyruvate kinase; Q57TT1; TbPYK enzyme, Kinase-Glo Plus ATP luminescence, 45 min; Potency, µM (top dose mostly 76.8 µM), inactives show at the top dose activity, negative = inhibition, most hits filed as inhibitors; 410,000 tested, 0.12% active; note: potency is the fitted concentration of half-maximal effect; % is set by controls: 0 for no effect and ±100 for the full control effect; nearly all actives have a fitted effect of over 50% in size
#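 Enzyme and substrate buffer are dispensed first and compound is pin-transferred. ADP at 130 uM final then starts the reaction, which runs 45 min at room temperature. Detection reagent is added for 10 min before luminescence is imaged.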
# LmPK inhibitor – blocks Leishmania mexicana pyruvate kinase activity | Q27686 | purified LmPK, Kinase-Glo ATP luminescence, 1 h | Potency, µM (titrated, usually from 57.5 µM), for the others: at the top dose activity change, negative = inhibition, most hits filed as inhibitors | 290,000 tested, 0.37% active | AID 1721; note: potency is the fitted concentration of half-maximal effect; % is set by controls: 0 for no effect and ±100 for the full control effect
# Target sequence (Q27686 whole entry, looked up): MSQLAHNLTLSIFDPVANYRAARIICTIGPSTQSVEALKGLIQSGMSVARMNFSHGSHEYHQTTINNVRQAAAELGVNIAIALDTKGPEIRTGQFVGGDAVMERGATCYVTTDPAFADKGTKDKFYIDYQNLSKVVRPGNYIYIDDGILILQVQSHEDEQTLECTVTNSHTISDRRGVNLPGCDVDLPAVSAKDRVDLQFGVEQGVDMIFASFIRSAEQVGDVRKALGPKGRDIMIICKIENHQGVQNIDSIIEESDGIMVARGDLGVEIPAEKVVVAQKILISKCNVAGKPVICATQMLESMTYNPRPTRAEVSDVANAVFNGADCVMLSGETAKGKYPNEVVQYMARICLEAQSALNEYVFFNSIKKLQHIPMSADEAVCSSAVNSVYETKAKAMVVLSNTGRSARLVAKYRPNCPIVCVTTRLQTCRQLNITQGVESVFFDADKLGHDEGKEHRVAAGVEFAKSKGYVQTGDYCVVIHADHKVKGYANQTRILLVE
#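 ATP generated from ADP (0.1 mM) and PEP (0.5 mM) by 0.1 nM LmPK over 1 h at room temperature (pH 7.2 imidazole buffer) was detected by coupled luciferase luminescence. Values were normalized to uninhibited and no-enzyme wells.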
# AMA1-RON2 inh – AMA1-RON2 (P. falciparum) interaction inhibition | AlphaScreen AMA1-biotinylated RON2 peptide binding | Potency, µM (top dose mostly 58.2 µM), for inactives: at the top dose activity change, negative = inhibition, hits mostly inhibitors | 360,000 tested, 0.2% active | AID 720542;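 note: potency is the fitted concentration of half-maximal effect; 0% = vehicle wells and -100% = peptide control; nearly all actives have a fitted effect of over 45% in size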
#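 AMA1 (3D7) with his tag at 25 nM final met compounds first, then biotinylated RON2 peptide at 25 nM; detection used donor plus acceptor beads, 10 µg/mL apiece, read by AlphaScreen after 30 min at room temperature.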
# RE007 growth inh – less growth of the S. pombe RE007 Vpr strain | S. pombe RE007 Vpr strain, BacTiter-Glo ATP luminescence, 24 h | Potency, µM (top dose mostly 92.2 µM), without a hit: at the highest dose activity change, negative = less growth, most hits filed as inhibitors | AID 651644 | 360,000 tested, 0.21% active; active = well fitted falling curve with a large enough effect; inconclusive = small, poorly fitted or top-dose-only effect; inactive = no such curve, though single readings can be large or run the other way; note: potency is the fitted concentration of half-maximal effect; % is set by controls: 0 for no effect and ±100 for the full control effect; nearly all actives have a fitted effect of over 50% in size
#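 Fission yeast strain RE007, carrying one chromosomally integrated HIV-1 vpr copy, was seeded at OD 0.01 in PMG+AL medium with 23 nL pinned compound. After 24 h at 30 °C and 99% humidity, viability was read by BacTiter-Glo luminescence.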
# LmPK confirm – Confirms inhibition of Leishmania mexicana pyruvate kinase. shares compounds with LmPK inhibitor. purified LmPK, Kinase-Glo ATP luminescence, 1 h. Potency, µM (highest dose often 57.5 µM), without a hit: at the highest dose activity change, negative = inhibition, actives largely listed as inhibitors. 150 tested, 40% active;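 active = compounds giving a full or partial concentration-response curve, as inhibitors or activators; inconclusive = weak, top-dose-only or unclear curve responses; inactive = no response at any tested dose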
# The depositor's hits bear a star; ? = inconclusive; nt = no result shown; [ ] = dose if it differs, or a comment. Unless noted, calls come from the whole dose curve; as a rule, active = well fitted curve in the direction sought with a large enough effect; inconclusive = small, poorly fitted or top-dose-only effect, or another doubt; inactive = no such curve, though single readings can be large; an effect the other way counts as inactive or inconclusive.
SMILES,NS1 inh,TbPYK inhibitor,LmPK inhibitor,AMA1-RON2 inh,RE007 growth inh,others
O[C@@H](COc1cccc2ccccc12)CN1CCOCC1,-3%,nt,nt,nt,nt,
Cc1cccc(C)c1OCC(O)Cn1c2ccccc2c2ccccc21 (stereo unspecified),20%,0%,3%,-15%,35µM*,
CSc1ccc(CCNc2ncnc3onc(C)c23)cc1,nt,-5%,nt,nt,nt,
Cc1ccc(-c2nc3n(n2)Cc2ccccc2-3)cc1,-12%,-21%,7.9µM*,-3%,?,
CCN(CC)C(=O)CC(c1ccc(N(C)C)cc1)c1c(OC)cc(OC)c2c(-c3ccccc3)cc(=O)oc12 (stereo unspecified),-33%,-14%,0%,22µM*,-4%,
Cc1ccc2nc(N)[nH]c(=O)c2c1Sc1ccncc1,nt,0%,nt,nt,nt,
COC(=O)c1sccc1NC(=O)Nc1ccccc1C,-18%,-8%,1%,-2%,-8%,
Cc1ccc(OCc2nc(-c3ccccn3)no2)c(Br)c1,-34%,-3%,16µM*,15%,-14%,
Cc1ccc(NC(=O)CN(C)Cc2cccs2)cc1Cl,-16%,-2%,1%,-15%,-17%,
CCSC(=O)N=Nc1ccc(O)cc1,nt,-12%,nt,-18%,16µM*,
CCOc1ccc2c(c1)-c1c(ssc1=S)C(C)(C)N2C(=O)CSC1=NCCS1,?,4%,0%,10µM*,-28%,
C=C1CCC(O)C/C1=C/C=C1\CCC[C@]2(C)[C@@H]([C@H](C)/C=C/[C@H](C)C(C)C)CC[C@@H]12 (stereo partly specified),nt,-4%,nt,nt,nt,
CC1CCN(Cc2c(O)ccc3c2O/C(=C\c2ccco2)C3=O)CC1,8.9µM*,-10%,5%,?,-11%,
CN1CCN(c2ccc(CNC(=O)c3ccc(-c4ccc(F)c(F)c4)c4ccoc34)cc2)CC1,nt,-1%,nt,?,?,
COC(=O)c1ccc(-n2c(C)cc(C(=O)CCl)c2C)cc1,nt,-1%,0%,-13%,25µM*,
COc1ccc(-c2cc3nc(C)cc(N)n3n2)cc1,-32%,22µM*,3.5µM*,2%,16µM*,LmPK confirm=5.8µM*
Cc1ccc(-n2c(-c3ccc(Cl)cc3)n[nH]c2=S)c(C)c1,?,5µM*,20µM*,76%,16%,
CCn1nc(-c2cccs2)nc2c(=O)n(C)c(=O)nc1-2,-204%,-5%,-13%,0%,?,
COc1ccc(OC)c2[nH]c(=O)c(CCNS(=O)(=O)c3ccc(C)cc3)cc12,-18%,3%,2%,-6%,3%,LmPK confirm=5%
O=c1oc2c(O)c(O)cc3c(=O)oc4c(O)c(O)cc1c4c23,-2%,-11%,8%,0.79µM*,5%,
Cc1nc(-c2cccc(NC(=O)Nc3ccc([N+](=O)[O-])cc3)c2)no1,nt,-10%,nt,nt,nt,
S=c1[nH]nc(Cc2ccc(Cl)cc2)n1-c1ccc2c(c1)OCCO2,2%,2.8µM*,?,76%,2%,
C/C=C/c1ccc(OCCCNC(C)CC)c(OC)c1 (stereo unspecified),1%,0%,-6%,20µM*,-14%,
CCOC(=O)C1CCN(C(=O)Cn2ncc3c4ccccc4n(Cc4ccc(F)cc4)c3c2=O)CC1,nt,-5%,nt,nt,nt,
O=C(CCN1CCc2ccccc2CC1)c1ccc2c(c1)OCCO2,-213%,?,-6%,-13%,7.1µM*,
SMILES,NS1 inh,TbPYK inhibitor,LmPK inhibitor,AMA1-RON2 inh,RE007 growth inh,others
CN(C)C(=O)[C@@H]1C[C@H]1[C@@H](NC(=O)OCc1ccccc1)c1ccccc1,-7%,3%,4%,4%,5%,
COc1cccc(F)c1C(C[N+](=O)[O-])c1c(N)n(C)c(=O)n(C)c1=O (stereo unspecified),-88%,-1%,13%,-2%,16µM*,
O=[N+]([O-])c1ccc(Oc2ccc(N=C=S)cc2)cc1,nt,0%,nt,nt,nt,
O=C(O)C1Nc2ccc(Br)cc2C2C=CCC12 (stereo unspecified),25%,-8%,12%,10µM*,5%,
Cc1cc2cc(CNC(=O)c3ccc(S(=O)(=O)N4CCCCC4)cc3)ccc2n1C,1.3µM*,1%,-4%,10%,-1%,
CCOC(=O)c1c(C)oc2nc(C)nc(NCc3cccc(OC)c3)c12,nt,-4%,nt,nt,nt,
Cc1ccc(CN2C(=O)CN(C3CCC(C)CC3)C(=O)C2c2ccc(F)cc2)cc1 (stereo unspecified),nt,-5%,nt,nt,nt,
O=C(O)c1ccc(NC2=C/C(=N/S(=O)(=O)c3cccs3)c3ccccc3C2=O)cc1,nt,-10%,nt,?,?,
O=C(O)c1ccc2nc3c(nc2c1)-c1ccccc1C3=O,nt,32µM*,?,4%,-15%,
COc1ccc(OC)c(C2CC(=O)N3CN(c4cccc(Cl)c4C)CSC3=C2C#N)c1 (stereo unspecified),-34%,3.5µM*,-2%,1%,1%,
CCN(Cc1ccncc1)Cc1cn(C)nc1-c1ccc(Oc2ccccc2)cc1,-5%,4%,2%,0%,1%,LmPK confirm=-2%
C[C@H]1Cc2c(-c3ccccc3)nc3c(c2CO1)CN(C(=O)c1cccnc1)CC3,nt,nt,-7%[11.5 µM],nt,nt,
Cc1cccc(C)c1N1C(=O)CC(N2CCN(S(=O)(=O)c3ccccc3F)CC2)C1=O (stereo unspecified),nt,-4%,nt,-5%,-3%,
Oc1cc2ccccc2cc1-c1n[nH]c(=S)n1Cc1ccco1,-1%,?,?,87%,3%,
COc1cccc(NC(=O)c2oc3ccc(S(=O)(=O)N4CCC5(CC4)OCCO5)cc3c2C)c1,nt,-11%,nt,nt,nt,
Nc1ncnc2c1ncn2[C@@H]1O[C@H](COP(=O)(O)O)[C@@H](O)[C@H]1O,-7%,?,10µM*,6%,?,LmPK confirm=6.5µM*
CC(=O)Nc1nc(-c2ccc3c(c2)CCN3S(C)(=O)=O)cs1,5%,3%,1%,-4%,25%,
CCOC(=O)c1ccc(NC(=O)C2COc3ccccc3O2)cc1 (stereo unspecified),-51%,-13%,9%,-11%,-3%,
O=C(N/N=C/c1ccccc1)c1[nH]ncc1Br,nt,?,13µM*,49%,-13%,
Cc1ccc(CNC(=O)c2ccc(S(=O)(=O)N3CCCCC3)cc2)cc1,nt,-7%,nt,17%,3%,
O=C1c2cccc(O)c2C(=O)c2c(O)cccc21,-13%,-3%,3%,nt,nt,
COC(=O)C[C@H]1c2ccccc2C2=C(C[C@@H](C)[C@H]3C(=O)N(c4ccccc4)C(=O)[C@@H]23)N1C(=O)OC,nt,nt,1%[11.5 µM],nt,nt,
CCCCCCCCCCCCCCCCCCNC(=O)OC1CCN(C(=O)OC[C@H](COC(=O)N(Cc2cccc[n+]2CC)C(=O)c2ccccc2OC)OC)CC1,nt,3%,nt,nt,nt,
Cc1ccc(-c2nc(N)sc2CC(=O)OCC(=O)NCCC(C)C)cc1,-3%,-18%,-2%,51%,8%,
Nc1ncnc2c1ncn2C1OC(COP(=O)(O)O)C(O)C1O (stereo unspecified),2%,-23%,16µM*,-1%,?,LmPK confirm=5.8µM*
Cn1c(-c2ccc(-c3ccccc3)cc2)c[nH]c1=S,-47%,-4%,-11%,48%,0%,
